Measured values as given in PubChem BioAssay AID463173 (ICCB-Longwood Screening Facility, Harvard Medical School, 2010).
In all, about 52,000 compounds went through this assay and about 4,300 (8.3%) were called active. The sample holds actives, similar compounds and a random draw of the others, so the mix is not that of the screen. Values without a mark were called inactive. Cut-off read from the data, not from the text of the source: active = survival mostly below about 52% (no sharp cut-off); inactive = mostly above about 56%.

system: DeltatarO mutant; test: S. aureus survival, RN4220 and DeltatarO strains – OD600, teichoic acid synthesis inhibitors, primary screen (AID 463173); details: S. aureus RN4220 wild type/DeltatarO growth, OD600, 18 h, active compounds read low, screened at 18.75 µg/mL (by protocol)

| SMILES | survival |
| --- | --- |
| CCCn1c(COc2cccc(C)c2)nc2ccccc21 | 12% (active) |
| CC(C(=O)Nc1ccc(OC(F)(F)F)cc1)N1Cc2ccccc2C1=O (stereo not drawn) | 20% (active) |
| COc1cccc(-c2nc(CS(=O)CC(=O)N3CCN(c4cccc(C(F)(F)F)c4)CC3)c(C)o2)c1 (stereo not drawn) | 0% (active) |
| CC(=O)Nc1nonc1-c1nnc(SCC(=O)Nc2ccc(F)cc2F)n1-c1ccccc1 | 13% (active) |
| Cn1c(/C(C#N)=C/c2ccc(C(F)(F)F)cc2)nc2ccccc21 | 103% |
| CCOc1ccccc1NC(=O)Nc1nnc(N(C)Cc2ccccc2)s1 | 53% (active) |
| COc1cccc(C(C(=O)NCC2CCCO2)N(CC2CCCO2)C(=O)CC2C(=O)c3ccccc3S2(=O)=O)c1 (stereo not drawn) | 90% |
| Cc1ccc(NC(=O)c2sc3ncn(Cc4cccc(F)c4)c(=O)c3c2C)c(Br)c1 | 87% |
| CC1CCC(Nc2nc3c(-c4ccc(Cl)cc4)nnn3c3ccccc23)CC1 (stereo not drawn) | 8% (active) |
| CCCCCCn1c(CNC(=O)c2ccccc2)nc2ccccc21 | 66% |
| Cn1ccc2cc(S(=O)(=O)N3CCCN(C(=O)Nc4ccccc4Br)CC3)ccc21 | 67% |
| Cc1ccc(-n2ncc3c(N4CCN(C)CC4)ncnc32)cc1C | 89% |
| CN1C(=O)c2ccccc2Sc2ccc(NC(=O)COc3ccc(F)cc3)cc21 | 87% |
| CCOc1ccc(Nc2nc3cc(Cl)c(Cl)cc3nc2-n2nc(C)cc2C)cc1 | 87% |
| CCCOc1ccc(CNC(=O)c2cc3oc4ccccc4c3n2C)cc1 | 73% |
| Cc1ccc(S(=O)(=O)Nc2ccc3c(c2)CCCN3C(=O)c2cccs2)cc1C | 70% |
| CCCC(=O)Nc1nnc(CCC)s1 | 80% |
| Cc1[nH]c2ccccc2c1C1(O)C(=O)N(Cc2ccc(Cl)cc2)c2ccccc21 (stereo not drawn) | 29% (active) |
| CC(=O)Nc1ccc(NC(=O)CC(C)n2ccc(C)n2)cc1 (stereo not drawn) | 52% (active) |
| C#CCOc1ccc(C2C(C(=O)OC)=C(C)NC3=C2C(=O)c2ccccc23)cc1OCC (stereo not drawn) | 167% |
| COc1ccc(N2CC(NC(=O)c3c(F)cccc3Cl)CC2=O)cc1OC (stereo not drawn) | 95% |
| CCOc1ccc(CC(=O)Nc2c(C(=O)c3ccccc3)oc3ccc(Cl)cc23)cc1OCC | 48% |
| CCOC(=O)CSc1ncnc2c1c(-c1ccccc1)cn2-c1ccc(OC)cc1 | 60% |
| CCC(C)NC(=O)Cn1ccc2cc(S(=O)(=O)N3CCCCCC3)ccc21 (stereo not drawn) | 118% |

| SMILES | survival |
| --- | --- |
| Cc1ccc(Sc2c(C)nn(C(=O)c3ccc(Br)cc3)c2C)cc1 | 16% (active) |
| Cc1cccc(C)c1-n1ncc(C(=O)NCCN2CCOCC2)c1C1CCN(C(=O)OC(C)(C)C)CC1 | 101% |
| O=C(NC(=O)c1cccc(F)c1)Nc1ccc(-c2cc(C(F)(F)F)nn2-c2ccccc2)cc1 | 157% |
| O=C(Nc1ccc2c(c1)CCC2)C1CCN(c2ccc(S(=O)(=O)N3CCCC3)cc2)CC1 | 103% |
| Cc1c(C(=O)N(Cc2ccc(N(C)C)cc2)Cc2ccco2)oc2cc(Br)ccc12 | 68% |
| CCOC(=O)c1ccc(NC(=O)c2c(NCc3ccc(OC)c(OC)c3OC)sc3c2CCC(C)C3)cc1 (stereo not drawn) | 123% |
| Cc1cccc(C)c1-n1ncc(C(=O)NCCCN2CCCCC2)c1C1CCN(C(=O)OC(C)(C)C)CC1 | 89% |
| COc1ccc(OC)c(NC(=O)c2cc3c(s2)-c2ccccc2SC3)c1 | 65% |
| Cc1ccc(N2CCN(c3nc4ccc(C(=O)c5ccccc5)cc4n4cnnc34)CC2)c(C)c1 | 82% |
| COc1ccc(C2C(=O)N(C3CCC(C)CC3)CC(=O)N2Cc2ccc(C)cc2)cc1OC (stereo not drawn) | 86% |
| CCOC(=O)c1c(NC(=O)/C=C/c2ccc(C)cc2)sc(C(C)=O)c1C | 79% |
| c1ccc(-c2cn(-c3ccccc3)c3ncnc(N4CCN(c5ccccc5)CC4)c23)cc1 | 90% |
| CCn1c(C)c(C2N3CC4(C)CN2CC(CC)(C3)C4=O)c2ccccc21 (stereo not drawn) | 108% |
| Cc1cccc(Oc2ccc(NC(=O)CCC(=O)OCC(=O)c3ccc(Br)cc3)cc2)c1C | 68% |
| Cc1cn2c(=O)cc(COC(=O)COc3ccc(C)c(C)c3)nc2s1 | 67% |
| CC(C)(C)C(=O)N1c2ccccc2CCc2ccccc21 | 84% |
| CCOC(=O)c1c(Nc2cccc(C(=O)OC)c2)nnc(-c2ccccc2)c1-c1ccccc1 | 16% (active) |
| N#Cc1ccccc1NC(=O)CSc1nnc(N)s1 | 76% |
| Cc1cccc(NC(=O)Cn2nnc(C(=O)Nc3ccc(F)c(Cl)c3)c2N)c1 | 101% |
| CCOC(=O)c1c(NC(=O)COc2cccc(C(F)(F)F)c2)sc2c1CCCCC2 | 60% (active) |
| COc1ccc(-n2c(/C=C/c3cc(OC)c(OC)cc3OC)nc3cc4ccccc4cc3c2=O)cc1Cl | 115% |
| Fc1ccc(-c2nc(Nc3cccc(C(F)(F)F)c3)nc3c2COc2ccccc2-3)cc1 | 54% |
| Cc1ccc(C2=Nc3ccccc3N=C(c3ccc(F)cc3)C2)c(O)c1 | 60% |
| COC(=O)c1ccccc1NC(=O)c1ccc2c(c1)CCN2S(C)(=O)=O | 94% |
